# Measured values: the supplement of paper PMC10849652
# Of roughly 7,900 targets only a part is listed; those with a hit were picked by preference. About 0.6% of all pairs of compound and target were hits. Unmarked numbers belong to inactive results.
# Columns and labels:
# Experiment in all cases: log2 fold change, soluble protein after heating vs DMSO (PISA); higher = thermal stabilisation; K562 cells, 10 uM, 30 min; active = over 0.2 and 3.5 SD of the protein, either way, in both replicates (recomputed)
# AAGAB = AAGAB (UniProt Q6PD74)
# Method in brief: (§1)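 K562 cells at 2×10^6 cells/mL were exposed to 10 μM compound for 30 min, then aliquots were heated for 3 min across 48°C-58°C, pooled, and extracted in PBS containing 0.5% NP-40 at 4°C. The supernatant after 21,000xg for 90 min was taken as soluble protein and measured by TMTpro 16plex LC-MS/MS with channel sums equalised. Thermal stability is reported relative to control samples, with values from duplicates. Fold changes are given on a log2 scale.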
# AAK1 [1] = target: AAK1 (UniProt A0A096LP25)
# Method in brief: as §1
# AAK1 [2] = target: AAK1 (UniProt Q2M2I8)
# Method in brief: as §1
# Chain of AAGAB (Q6PD74 whole entry, looked up): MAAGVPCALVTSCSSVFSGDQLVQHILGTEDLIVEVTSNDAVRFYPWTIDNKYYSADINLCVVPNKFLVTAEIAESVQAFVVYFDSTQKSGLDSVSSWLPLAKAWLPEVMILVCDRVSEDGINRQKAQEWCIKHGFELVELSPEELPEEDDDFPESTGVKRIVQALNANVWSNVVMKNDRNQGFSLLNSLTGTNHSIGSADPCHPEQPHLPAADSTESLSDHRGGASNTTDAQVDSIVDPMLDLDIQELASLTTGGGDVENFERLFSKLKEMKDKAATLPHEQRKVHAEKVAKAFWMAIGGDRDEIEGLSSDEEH
# Chain of AAK1 (UniProt Q2M2I8) (Q2M2I8 whole entry, looked up): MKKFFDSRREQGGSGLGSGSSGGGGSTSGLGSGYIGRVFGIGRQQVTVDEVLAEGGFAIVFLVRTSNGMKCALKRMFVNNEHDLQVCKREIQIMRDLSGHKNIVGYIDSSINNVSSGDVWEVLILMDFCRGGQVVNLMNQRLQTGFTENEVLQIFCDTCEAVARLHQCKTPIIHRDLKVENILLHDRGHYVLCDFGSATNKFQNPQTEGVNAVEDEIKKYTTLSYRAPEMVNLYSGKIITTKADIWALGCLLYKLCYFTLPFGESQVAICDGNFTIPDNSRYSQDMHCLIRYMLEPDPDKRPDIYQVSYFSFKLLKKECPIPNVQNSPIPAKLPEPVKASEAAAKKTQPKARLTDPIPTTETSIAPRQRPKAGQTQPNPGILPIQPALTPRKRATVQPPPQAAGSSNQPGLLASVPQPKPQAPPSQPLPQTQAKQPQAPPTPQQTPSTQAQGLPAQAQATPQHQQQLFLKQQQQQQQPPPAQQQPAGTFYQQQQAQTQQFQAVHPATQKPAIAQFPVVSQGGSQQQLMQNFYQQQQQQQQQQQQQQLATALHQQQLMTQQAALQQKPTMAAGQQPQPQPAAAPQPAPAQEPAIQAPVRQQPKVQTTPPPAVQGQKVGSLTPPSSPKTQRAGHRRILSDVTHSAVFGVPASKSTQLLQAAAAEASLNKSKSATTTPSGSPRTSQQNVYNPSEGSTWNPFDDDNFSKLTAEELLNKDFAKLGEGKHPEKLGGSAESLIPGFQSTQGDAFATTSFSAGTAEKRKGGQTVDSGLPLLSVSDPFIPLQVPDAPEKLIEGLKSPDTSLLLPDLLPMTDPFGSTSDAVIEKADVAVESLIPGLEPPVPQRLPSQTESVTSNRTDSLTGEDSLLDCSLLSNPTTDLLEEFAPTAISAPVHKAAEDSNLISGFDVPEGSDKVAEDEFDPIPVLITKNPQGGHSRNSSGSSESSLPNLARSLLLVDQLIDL
Structure (SMILES),log2 fold change (AAGAB),log2 fold change (AAK1 [1]),log2 fold change (AAK1 [2])
Cc1cc(SCc2sc(-c3ccc(C(F)(F)F)cc3)nc2C)ccc1OCC(=O)O,0.051,-0.048,0.096
CCCc1cc(C)[nH]c(=O)c1CNC(=O)c1cc(-c2ccnc(N3CCN(C)CC3)c2)cc2c1cnn2C(C)C,-0.02,-0.026,0.08
COc1cccc2cc(-c3nc([C@H]4CC[C@H](C(=O)O)CC4)n4ncnc(N)c34)[nH]c12,-0.045,0.129,0.022
CC(=O)c1cnc2ccc(-c3cc(Cl)c(O)c(Cl)c3)nc2c1N[C@H]1CC[C@H](CN(C)C)CC1,0.077,0.319,0.366
O=C(Nc1cccc(Nc2ncc(Br)c(NCCc3cnc[nH]3)n2)c1)N1CCCC1,0.067,0.255,0.265
CNCc1ccc(-c2[nH]c3cc(F)cc4c3c2CCNC4=O)cc1 [rucaparib],0.055,0.007,-0.013
Cc1cc(Nc2cc(N3CCN(C)CC3)nc(Sc3ccc(NC(=O)C4CC4)cc3)n2)n[nH]1 [tozasertib],0.029,0.152,0.211
CON(C)C(=O)N1N=C(c2cc(F)ccc2F)S[C@@]1(CCCN)c1ccccc1 [filanesib],0.041,-0.01,-0.108
COc1ccc(Cn2ccc3ccc(C(=O)NO)cc32)cc1,-0.017,-0.089,0.048
O=C1NC(=O)/C(=C\c2ccc3nccnc3c2)S1,0.027,0.107,0.033
CC(C)c1cnn2c(NCc3ccccc3)cc(NCCCCCCN)nc12,-0.099,-0.145,-0.043
CCCS(=O)(=O)Nc1ccc(F)c(C(=O)c2c[nH]c3ncc(-c4ccc(Cl)cc4)cc23)c1F [vemurafenib],-0.012,-0.016,0.147
O=C(CCCCCCNC(=O)c1cnc(N(c2ccccc2)c2ccccc2Cl)nc1)NO [citarinostat],0.024,-0.014,-0.015
CN(C)CC(=O)Nc1ccc2[nH]c(=O)c3ccccc3c2c1,0.021,0.037,0.087
COc1cc(C(=O)O)ccc1NC(=O)[C@@H]1N[C@@H](CC(C)(C)C)[C@](C#N)(c2ccc(Cl)cc2F)[C@H]1c1cccc(Cl)c1F [idasanutlin],-0.053,-0.077,-0.129
CC(C)N(C[C@H]1O[C@@H](n2cnc3c(N)ncnc32)[C@H](O)[C@@H]1O)[C@H]1C[C@@H](CCc2nc3cc(C(C)(C)C)ccc3[nH]2)C1 [pinometostat],0.147,-0.033,-0.05
COC(=O)[C@H](CCSC)NC(=O)c1ccc(NC[C@@H](N)CS)cc1-c1ccccc1,-0.029,0.023,-0.044
O=C1NC(=NCc2cccs2)S/C1=C\c1ccc2ncccc2c1,-0.059,0.234,0.339
Cc1ncc(-c2ccnc(Nc3ccc(S(C)(=O)=O)cc3)n2)n1C(C)C,0.008,0.028,0.219
CN(CCOc1ccc(C[C@@H]2SC(=O)NC2=O)cc1)c1ccccn1 (racemic) [rosiglitazone],0.029,0.107,0.04
FC(F)(F)c1ccc(/C=C/c2nc(COc3ccc(CCCCn4ccnn4)cc3)co2)cc1 [mubritinib],0.017,-0.124,-0.066
Cc1ccc2c(=O)c3ccccc3n(CCCN)c2c1C,-0.003,-0.044,-0.017
COc1cc(Nc2ncc3c(n2)-c2ccc(Cl)cc2C(c2c(F)cccc2OC)=NC3)ccc1C(=O)O [alisertib],0.062,0.002,0.576
Cc1ccc(NC(=O)c2cccc(N(C)C)c2)cc1NC(=O)c1ccc(O)cc1,-0.063,-0.011,0
Cc1cccc(CC(=O)N2CCc3c2ccc(-c2cn(C)c4ncnc(N)c24)c3F)n1,0.016,-0.017,-0.048

Structure (SMILES),log2 fold change (AAGAB),log2 fold change (AAK1 [1]),log2 fold change (AAK1 [2])
CN1CCN(c2nc(C3=C(c4c[nH]c5ccccc45)C(=O)NC3=O)c3ccccc3n2)CC1 [sotrastaurin],0.007,-0.005,-0.196
O=C(CCCCCCC(=O)Nc1ccccc1)NO [vorinostat],-0.009,-0.007,0.074
CN1CCN(CCOc2cc(OC3CCOCC3)c3c(Nc4c(Cl)ccc5c4OCO5)ncnc3c2)CC1 [saracatinib],0.168,0.147,0
CC(C)C[C@@H](C=O)NC(=O)[C@H](CC(C)C)NC(=O)[C@H](CC(C)C)NC(=O)OCc1ccccc1,0,0.065,-0.061
CC(C)(C)Cn1c(N)nc2ccc(-c3[nH]c(C(C)(C)C)nc3-c3ccc(F)cc3)nc21 [ralimetinib],0.065,-0.01,0.04
C[C@H](Nc1ncnc2nc[nH]c12)c1cc2cccc(Cl)c2c(=O)n1-c1ccccc1 [duvelisib],-0.1,0.007,0.186
CN1CCc2c(c3ccccc3n2Cc2ccc(C(=O)NO)cc2)C1 [Tubastatin A],0.016,-0.05,0.003
CC[C@@H]1C(=O)N(C)c2cnc(Nc3ccc(C(=O)NC4CCN(C)CC4)cc3OC)nc2N1C1CCCC1,-0.106,-0.086,0.078
Cc1cn(-c2cc(NC(=O)c3ccc(C)c(Nc4nccc(-c5cccnc5)n4)c3)cc(C(F)(F)F)c2)cn1 [nilotinib],-0.077,-0.084,0.027
COC(=O)N[C@@H](C)CNc1nccc(-c2cn(C(C)C)nc2-c2cc(Cl)cc(NS(C)(=O)=O)c2F)n1 [encorafenib],0.045,0.033,-0.047
C#Cc1cccc(Nc2ncnc3cc(OCCOC)c(OCCOC)cc23)c1 [erlotinib],0.251,0.043,-0.028
NC(=O)c1ccc2nc(-c3ccc(Oc4ccc(Cl)cc4)cc3)[nH]c2c1,-0.068,0.02,0.005
CC[C@H](C)n1cc(C)c2c(C(=O)NCc3c(C)cc(C)[nH]c3=O)cc(-c3ccc(N4CCNCC4)nc3)cc21,0.058,-0.005,-0.013
CNC(=O)c1ccccc1Nc1nc(Nc2ccc(N3CCOCC3)cc2OC)ncc1Cl,0.112,0.333,0.281
CC[C@H](C)[C@H](NC(=O)[C@H]([C@@H](C)CC)N(C)C(C)=O)C(=O)N[C@H](C(=O)N[C@@H](CC(C)C)C(=O)[C@@]1(C)CO1)[C@@H](C)O [epoxomicin],0.006,-0.098,0.031
CN1CC[C@H](c2c(O)cc(O)c3c(=O)cc(-c4ccccc4Cl)oc23)[C@H](O)C1 [alvocidib],0.008,-0.009,0.025
COc1cc2ncnc(Nc3ccc(F)c(Cl)c3)c2cc1OCCCN1CCOCC1 [gefitinib],-0.027,-0.049,-0.097
O=C1c2ccccc2-c2n[nH]c3cccc1c23,0.01,0.254,0.319
CN1CCC(CNc2ccc3ncc(-c4cccc(OC(F)(F)F)c4)n3n2)CC1,-0.228,0.332,0.27
Cc1ccc(-n2nc(C(C)(C)C)cc2NC(=O)Nc2ccc(OCCN3CCOCC3)c3ccccc23)cc1 [doramapimod],0.017,-0.013,-0.095
O=C(Nc1nc2ccccc2n1CCN1CCOCC1)c1cccc([N+](=O)[O-])c1 [IRAK-1-4 Inhibitor I],-0.016,-0.063,-0.085
C[C@@H](N)c1ccc(C(=O)Nc2ccnc3[nH]ccc23)cc1,0.084,0.365,0.412 (active)
NC(=O)Nc1cc(-c2cccc(F)c2)sc1C(=O)N[C@H]1CCCNC1,-0.071,0.318,0.28
Cc1cccc(-c2[nH]c(C(C)(C)C)nc2-c2ccc3nccnc3c2)n1,-0.036,0,0.015
